Screening data as filed in PubChem BioAssay.
Six1-Eya2 blk: qHTS Assay for Inhibitors of the Six1/Eya2 Interaction. AID 651725, 2012. AlphaScreen GST-Six1/His-Eya2 binding, biochemical; hits give low values. Homeobox protein SIX1 (Homo sapiens) + Protein phosphatase EYA2 (Homo sapiens), …. 0.56% of 360,000 active. activity change, % (concentration not given with the values); in the data active = activity change below about -65%; inconclusive = mostly about -30% to -63%; also: % is scaled to controls: 0 for no effect and ±100 for the full control effect
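AlphaScreen with GST-Six1 and His-Eya2 (5X mix: 250 nM and 500 nM), glutathione donor and nickel acceptor beads; buffer 50 mM Tris pH 8.0, 300 mM NaCl, 1 mM TCEP; 1 h at 37 C in the dark.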
RORgamma inh: qHTS for inhibitors of ROR gamma transcriptional activity | Nuclear receptor ROR-gamma (Mus musculus), P51450 | Drosophila S2 Gal4-RORgamma UAS-luciferase reporter, 20 h | Potency, µM (highest dose often 53.6 µM), inactives show at the highest dose activity change, negative = inhibition, actives largely listed as inhibitors | 5.4% of 310,000 active; also: potency is read from the fitted curve at half-maximal effect; % is scaled to controls: 0 for no effect and ±100 for the full control effect; nearly all actives have a fitted effect of over 60% in size
Target sequence (P51450 whole entry, looked up, the tested form may be a part): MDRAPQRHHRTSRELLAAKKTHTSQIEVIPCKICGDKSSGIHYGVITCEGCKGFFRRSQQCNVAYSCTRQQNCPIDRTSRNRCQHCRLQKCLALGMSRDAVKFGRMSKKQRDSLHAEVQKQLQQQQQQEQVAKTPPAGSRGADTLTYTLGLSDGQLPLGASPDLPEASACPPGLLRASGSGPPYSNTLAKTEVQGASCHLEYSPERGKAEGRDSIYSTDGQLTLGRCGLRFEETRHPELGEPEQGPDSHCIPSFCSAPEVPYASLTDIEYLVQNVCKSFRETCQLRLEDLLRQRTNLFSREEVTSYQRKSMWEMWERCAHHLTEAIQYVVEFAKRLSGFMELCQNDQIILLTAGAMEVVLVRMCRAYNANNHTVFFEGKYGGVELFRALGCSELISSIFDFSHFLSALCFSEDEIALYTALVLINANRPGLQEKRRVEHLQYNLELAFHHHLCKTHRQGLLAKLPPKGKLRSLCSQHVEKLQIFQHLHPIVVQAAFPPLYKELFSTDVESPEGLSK
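A Gal4/UAS one-hybrid system in insect cells: metallothionein-promoter Gal4–ROR gamma fusion plus Photinus luciferase reporter. Copper sulfate 700 uM final, 20 hr ambient incubation, luminescent detection after 10 min with reagent.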
CBFb-RUNX1 inh: qHTS Assay for Compounds Blocking the Interaction Between CBF-beta and RUNX1 for the Treatment of Acute Myeloid Leukemia; Runt-related transcription factor 1 (Homo sapiens) + Core-binding factor subunit beta …; 230,000 tested, under 10 active; AlphaScreen CBFb-His/RUNX1-biotin binding, biochemical; Potency, µM (doses to about 59.8 µM), inactives show at the top dose activity, negative = inhibition, usual class: inhibitors; AID 1477, 2009; also: % of control where 0% means no effect
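Read-out: AlphaScreen. Format: His-CBF-beta with biotinylated RUNX1 (30 nM each) preincubated 20 min, compound 15 min, Ni-chelate plus streptavidin beads 90 min; room temperature throughout.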
CtBP-E1A inh: qHTS Assay for Inhibitors of the CtBP/E1A Interaction; 0.49% of 340,000 active; AID 651724, 2012; AlphaScreen GST-E1A/His-CtBP binding, 1536-well; hits give low values; activity change, % (concentration not given with the values); in the data active = activity change below about -65%; inconclusive = mostly about -30% to -63%; also: % is scaled to controls: 0 for no effect and ±100 for the full control effect
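Protein mix (5X: 125 nM each GST-E1A, His-CtBP) was incubated with pinned compound 2 h at 37 deg C in dark, in 50 mM Tris pH 8.0 buffer with 300 mM NaCl. Glutathione donor and nickel acceptor beads followed; AlphaScreen signal read after 1 h.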
MBNL1-CUG inh: qHTS Assay for Inhibitors of MBNL1-poly(CUG) RNA binding; Muscleblind-like protein 1 (Homo sapiens), Q9NR56; TR-FRET MBNL1-His/biotin-(CUG)12 binding, 665/545 ratio; Potency, µM (titrated, usually from 57.5 µM), without a hit: at the highest dose activity change, negative = inhibition, usual class: inhibitors; 0.036% of 280,000 active; AID 2675, 2010; active = well fitted inhibition curve with a large enough effect in the signal ratio, with a control signal flat, not every such curve was filed as active; inconclusive = small, poorly fitted or top-dose-only effect, or effect the other way, or a change in a side signal; inactive = no such curve, though single readings can be large or run the other way; the % refers to the signal ratio; also: potency is read from the fitted curve at half-maximal effect; % is scaled to controls: 0 for no effect and ±100 for the full control effect
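Compound titration spanned 92 nM–58 uM against the MBNL1-His/biotin-(CUG)12 complex. After 60 min at room temperature with 5 nM streptavidin-XL665 and 0.055 ng/ul terbium anti-His, ratiometric 665/545 nm emission (Ex 340 nm) normalized to controls.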
Gal4-VP16 FLuc: VP16 counterscreen qHTS for inhibitors of ROR gamma transcriptional activity. Drosophila S2 Gal4-VP16 UAS-luciferase, luminescence, 20 h. Potency, µM (highest dose often 53.6 µM), inactives show top-dose activity, negative = inhibition, actives largely listed as inhibitors. 3.5% of 310,000 active. AID 2546, 2010;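 also: Gal4-VP16 expression switched on by copper sulfate through the metallothionein promoter; potency is read from the fitted curve at half-maximal effect; % is scaled to controls: 0 for no effect and ±100 for the full control effect; nearly all actives have a fitted effect of over 50% in size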
The depositor's hits bear a star; ? = inconclusive; / = no result given; [ ] = another dose, or the depositor's remark. Sampled rows, rich in hits. Any-hit rate of the full collection: about 5.5%. Unless noted, calls follow the shape of the dose curve; as a rule, active = well fitted curve in the direction sought with a large enough effect; inconclusive = small, poorly fitted or top-dose-only effect, or another doubt; inactive = no such curve, though single readings can be large; an effect the other way counts as inactive or inconclusive.

SMILES | Six1-Eya2 blk | RORgamma inh | CBFb-RUNX1 inh | CtBP-E1A inh | MBNL1-CUG inh | Gal4-VP16 FLuc
CCCCC1(Cc2ccc([N+](=O)[O-])cc2)C(=O)N(c2ccccc2)N(c2ccccc2)C1=O | -20 | ? | -22% | -15 | ? | 7.1µM*
COc1ccc(/C(C)=N/NC(=O)c2cc(C)[nH]n2)c(OC)c1 | -3 | -4% | / | -10 | 0% | -5%
S=C(Nc1ccc2c(c1)OCO2)N1CCN(Cc2ccco2)CC1 | 0 | 11µM* | -10% | -15 | 1% | 11µM*
CN(C)c1ccc(-c2n[nH]c(=S)n2-c2ccccc2)cc1 | -4 | 2.2µM* | 1% | -2 | 23% | ?
CNc1nc(OC)nc(N(C#N)CN2C(=O)c3ccccc3S2(=O)=O)n1 | -6 | -26% | 9% | / | -8% | -20%
CCOC(=O)/C(C#N)=N/Nc1ccc(S(=O)(=O)N2CCc3ccccc32)cc1 | -6 | ? | ? | -4 | 26% | -25%
COc1ccc(NC(=S)NC2CC3CCC2C3)c(OC)c1 (stereo unspecified) | 15 | 5µM* | / | -1 | 5% | 11µM*
CC(C)c1ccc(OCC(=O)NNC(=S)NC(=O)c2ccco2)c(Br)c1 | -16 | 6.3µM* | / | -2 | -2% | 6.3µM*
Cc1cccc(NC(=O)c2ccc(F)c(S(=O)(=O)NCc3ccco3)c2)c1 | -6 | 26% | / | -6 | -3% | 5%
CCOc1cc(NC(=S)Nc2ccc(Cl)cc2)c(OCC)cc1NC(C)=O | -6 | 11µM* | -2% | -2 | -7% | ?
CCS(=O)(=O)N1Cc2ccccc2CC1C(=O)Nc1nc2ccccc2[nH]1 (stereo unspecified) | -2 | ? | -10% | -4 | 13% | -26%
O=C(N/N=C/c1ccncc1)c1cccc([N+](=O)[O-])c1 | / | 7% | -4% | / | ? | -2%
COc1ccccc1Cn1c(C)nc2ccccc21 | -2 | 14µM* | 5% | 6 | -10% | ?
CC(=O)OCC#CCSc1nc2ccccc2n1C | -2 | 13µM* | 0% | 5 | 4% | ?
Cc1nn(-c2nc3ccccc3[nH]2)c(N)c1-c1ccc(Cl)cc1 | -12 | 1.3µM* | -3% | 0 | -2% | 3.2µM*
Cc1ccc(NCc2ccc([N+](=O)[O-])s2)cc1 | 0 | 5% | / | -2 | ? | 25%
Cc1ccsc1/C=N/Nc1nc(Cl)c(Cl)cc1Cl | 4 | -34% | 4% | 3 | -8% | 4%
S=C(NCc1ccco1)Nc1cc(-c2ccccc2)[nH]n1 | -6 | 6.3µM* | -15% | -21 | -4% | ?
COc1cc2c(cc1OC)C(C)N(C(=O)c1cc3c(=O)oc4ccc(C)cc4c3s1)CC2 (stereo unspecified) | -1 | 10µM* | 3%[2.36 µM] | 2 | 14% | -21%
Cc1ccc(C(=O)N/N=C\c2ccc(-c3ccc(Cl)c(Cl)c3)o2)cn1 | -10 | ? | 0% | -27 | -3% | ?
CCn1c(N2CCN(C(=O)C34CC5CC(CC(C5)C3)C4)CC2)nc2ccccc21 | -6 | 13% | 5% | -6 | -6% | 2%[0.365 µM]
COc1ccc(N2CCN(C(=O)c3cccc(F)c3)CC2)c([N+](=O)[O-])c1 | -8 | -7% | -3% | -15 | ? | -22%
O=C(NC(=S)Nc1nc2c(s1)CCCC2)c1ccc(C(=O)c2ccccc2)cc1 | 9 | ? | -6% | -6 | / | ?
O=C(CCCn1c(=S)[nH]c2ccc(Br)cc2c1=O)N1CCN(c2ccccn2)CC1 | -12 | 7.1µM* | 4% | -10 | -6% | ?
Cn1c(=O)cc(OCCCC(=O)Nc2cccc(Cl)c2)c2ccccc21 | -12 | / | / | -4 | / | /
SMILES | Six1-Eya2 blk | RORgamma inh | CBFb-RUNX1 inh | CtBP-E1A inh | MBNL1-CUG inh | Gal4-VP16 FLuc
O=C1CCC(C(=O)N2CCN(c3ccccc3)CC2)CN1CC1CCCCC1 (stereo unspecified) | -1 | -1% | / | 15 | 2% | 1%
Nc1c(Cl)ncnc1N/N=C/c1ccccn1 | -87* | 0.4µM* | ? | -86* | ? | 0.89µM*
CCn1c(=O)c(C(=O)NNC(=O)c2ccccc2Cl)c(O)c2ccccc21 | -28 | 7.9µM* | / | ? | -11% | ?
Cc1cc(C)c2c(=O)n(CC(=O)NCCCN3CCOCC3)sc2n1 | 0 | 4µM* | 5% | 3 | -1% | 5µM*
O=C(O)c1ccc(/C=N/NC(=O)C2CC2(c2ccccc2)c2ccccc2)cc1 (stereo unspecified) | / | -26% | 0% | / | 2% | 7%
Cc1cccc(NC(=O)COC(=O)c2ccc(S(=O)(=O)N3CCCC3)cc2)c1 | -1 | / | / | -1 | / | /
CCCC(=O)NC(c1ccc(OC)cc1)c1ccc2cccnc2c1O (stereo unspecified) | -90* | 1.8µM* | -26% | -88* | 53% | 4.5µM*
CN(C)CCNc1ncnc2c1ncn2[C@H]1CN(Cc2cccnc2)C[C@@H](CO)O1 | 26 | / | / | 0 | / | /
CC(C)(C)OC(=O)NCc1ccc(CNC(=O)c2[nH]cnc2C(=O)N[C@@H](Cc2ccccc2)C(=O)OC(C)(C)C)cc1 | -5 | 11µM* | / | -4 | -4% | 20µM*
CCC(CC)c1nnc(NC(=O)c2cc(C(=O)OC)cc([N+](=O)[O-])c2)s1 | 6 | 7.1µM* | -13% | -9 | ? | ?
Cc1cccc(C)c1NC(=S)/C(=C(\[O-])c1cccs1)[n+]1ccccc1 | -5 | ? | 4% | -18 | -8% | 20µM*
O=C(NC(=S)N(CCO)Cc1ccccc1)c1ccc(S(=O)(=O)N2CCCC2)cc1 | 8 | 2.2µM* | -2% | / | -4% | 4.5µM*
Cc1cc(C)c(C#N)c(SCc2nnc(-c3ccccc3)o2)n1 | 9 | ? | 6% | 12 | / | ?
CCN(CC)Cc1nc2c(c(=O)[nH]1)C1(CCCCC1)Cc1ccccc1-2 | -1 | 11µM* | 2% | 2 | 4% | 11µM*
O=C1CSC(=NC2CCCCC2)N1 | -4 | ? | 2% | -9 | 3% | ?
Cn1cccc1Cc1nnc(SCC(=O)Nc2nccs2)n1C | -4 | -14% | / | -4 | 1% | -2%
Clc1ccc(COn2c(-c3ccc(Cl)cc3)nc3ccccc32)cc1 | 6 | 11µM* | 19% | 15 | 2% | 21%
O=c1oc2ccccc2c2c1ccc1ccccc12 | -12 | / | / | -12 | / | /
CCOC(=O)c1cnc(Nc2nc3ccccc3o2)nc1CSc1ncccn1 | -23 | / | / | ? | / | /
